The record followed here is PubChem BioAssay (NCATS).

Where “and” joins values, the source holds several entries; their conditions need not be identical. Equal values may be shown once. Inconclusive results are not listed. Calls of active or inactive are those of the source. Calls follow the shape of the dose curve; as a rule, active = well fitted inhibition curve with a large enough effect; inconclusive = small, poorly fitted or top-dose-only effect; inactive = flat fitted curve, though single readings scatter.
% is scaled to controls: 0 for no effect and ±100 for the full control effect.

This experiment has as its system KB-3-1. The experiment can be described thus: Cytotoxic Profiling of Annotated Libraries Using Quantitative High-Throughput Screening (AID 1296008). Also: nearly all actives have a fitted effect of over 60% in size. Particulars: Five cell lines viability, CellTiter-Glo ATP luminescence, 48-72 h; max response: active compounds read low. The essentials: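 Cytotoxicity was measured as CellTiter-Glo ATP luminescence, read after 10 min at room temperature. Compound treatment of the cells lasted 48 or 72 hr at 37 degrees Celsius in a qHTS format.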
(In ATP-based viability assays light output follows the ATP content of the culture.)
`O=C(NCCNCC(O)COc1ccc(O)cc1)N1CCOCC1` (stereo unspecified): the max response was 1.66% (inactive). As for `CC(=C\c1ccccc1)/C=C1/SC(=S)N(CC(=O)O)C1=O`, the max response was 3.64% (inactive).

`Cc1c(N)nc([C@H](CC(N)=O)NC[C@H](N)C(N)=O)nc1C(=O)N[C@H](C(=O)N[C@H](C)[C@@H](O)[C@H](C)C(=O)N[C@H](C(=O)NCCc1nc(-c2nc(C(=O)NCCCCN=C(N)N)cs2)cs1)[C@@H](C)O)[C@@H](O[C@@H]1O[C@@H](CO)[C@@H](O)[C@H](O)[C@@H]1O[C@H]1O[C@H](CO)[C@@H](O)[C@H](OC(N)=O)[C@@H]1O)c1cnc[nH]1`: the max response is -6.52% (inactive) and -5.98% (inactive). For `Cc1ncc(C[n+]2csc(CCOP(=O)(O)O)c2C)c(N)n1`, the max response was -2.14% (inactive). Take `CC(C)c1ncc([N+](=O)[O-])n1C`: the max response was -7.8% (inactive). Consider `CCCCCc1ccc(C)cc1O`, for which the max response is -0.225% (inactive).

As for `FC(F)(F)C(F)(F)C(F)(F)C(F)(F)C(F)(F)C(F)(F)F`, the max response is 6.4% (inactive). Consider `O=C(NNCNNC(=O)c1ccncc1)c1ccncc1`, for which the max response was 1.42% (inactive). As to `CCCC(=O)O`, the max response was 2.03% (inactive). As to `CN1CCCC(CN2c3ccccc3Sc3ccccc32)C1` (stereo unspecified), the max response was -10.2% (inactive). Next, `COC(=O)C(CN)c1c[nH]c2ccc(OC)cc12` (stereo unspecified): 9.41% (inactive); `CN(Cc1ccccc1)Cc1ccccc1`: 19.7% (inactive); `COc1ccc(/C=C/C(=O)O)cc1`: -11.7% (inactive). Next, `CC(C)CCC[C@@H](C)[C@H]1CC(=O)C2=C3CC[C@H]4C[C@@H](O)CC[C@]4(C)[C@H]3CC[C@@]21C`: -6.65% (inactive). As for `CCN(CC)CCOc1ccccc1OC`, the max response was 3.77% (inactive).

Turning to `O=C1CCC(=O)N1CO`, the max response is -1.35% (inactive). For `CCOC(=O)Oc1c(OC)cc(C(=O)O[C@@H]2C[C@@H]3CN4CCc5c([nH]c6cc(OC)ccc56)[C@H]4C[C@@H]3[C@H](C(=O)OC)[C@H]2OC)cc1OC`, the max response was 3.08% (inactive). In the case of `CC(=O)Nc1ccc(OC(C)=O)cc1`, the max response was 6.1% (inactive).

As to `CC(C)CCC[C@@H](C)[C@H]1CC[C@H]2[C@@H]3CC[C@@H]4C[C@H](O)CC[C@]4(C)[C@H]3CC[C@]12C`, the max response is -12.6% (inactive).

For `CC/C=C\C/C=C\C/C=C\C/C=C\C/C=C\CCCC(=O)O`, the max response was -1.96% (inactive). Take `Cn1c(O)c(N=NC(N)=S)c2ccccc21`: the max response is 8.19% (inactive). Next, `CC(CN(C)C)CN1c2ccccc2Sc2ccc(C(F)(F)F)cc21` (stereo unspecified): -6.33% (inactive); `O=C(O)CN(CC(=O)O)CC1=CC2C(=CC1=O)Oc1cc(O)c(CN(CC(=O)O)CC(=O)O)cc1C21OC(=O)c2ccccc21` (stereo unspecified): -3.16% (inactive); `Cc1nc(NS(=O)(=O)c2ccc(N)cc2)nc(C)c1Br`: 9.38% (inactive). On to `COc1ccc(C(=O)CCC(=O)O)c2ccccc12`, for which the max response was -0.566% (inactive). For the molecule `CC1=CCC2CC1C2(C)C` (stereo unspecified), the max response was 16.6% (inactive). As to `C=CC[N+]1([C@H]2C[C@H]3[C@@H]4CC[C@H]5C[C@H](O)[C@@H](N6CCOCC6)C[C@]5(C)[C@H]4CC[C@]3(C)[C@H]2OC(C)=O)CCCC1`, the max response is 7.82% (inactive). Take `CCN(CC)CCOc1ccc2nc(N(C)C)sc2c1`: the max response is -23.9% (inactive). Turning to `CCCCC`, the max response was 7.19% (inactive). With `NC(=O)Oc1ccc(Cc2ccccc2)cc1`, the max response is 11.9% (inactive). For `OC[C@H]1O[C@@H](O[C@H]2[C@H](O)[C@@H](O)[C@H](O)O[C@@H]2CO)[C@H](O)[C@@H](O)[C@@H]1O`, the max response is 4.72% (inactive). As to `O=[N+]([O-])c1c(Cl)cccc1-c1c[nH]cc1Cl`, the max response is 2.84% (inactive).

In the case of `Cc1cc(C)c(NC(=O)C[C@H](CC(=O)O)c2cccc3ccccc23)c(C(=O)N2CCC3(CCCC3)CC2)c1`, the max response is -2.39% (inactive). For `C[C@]12CC[C@@H]3c4ccc(O)cc4CC[C@H]3[C@@H]1CC[C@@H]2OP(=O)(O)O`, the max response is -26.5% (inactive). Next, `CCN(CC)C(=O)[C@]1(c2ccccc2)C[C@@H]1CN`: 6.62% (inactive); `C[C@H](CCC(=O)O)[C@H]1CC[C@H]2[C@@H]3[C@H](O)C[C@@H]4C[C@H](O)CC[C@]4(C)[C@H]3C[C@H](O)[C@]12C`: 1.07% (inactive).
